Our source for the inhibition values is PubChem BioAssay AID434989 (The Scripps Research Institute Molecular Screening Center, 2010).

SMILES strings stand for the structures. About 1,400 (0.42%) of roughly 330,000 compounds were called active.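 The calls were made as follows: active = inhibition above its plate's threshold, mean inhibition of all tested compounds on the plate plus 3 SD (cut at about 37% in these data); inactive = the rest.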 Many of the other results were omitted from the sample, so actives are more common in it than they were.

Chain of Orexin/Hypocretin receptor type 1 (Homo sapiens) (O43613 whole entry, looked up): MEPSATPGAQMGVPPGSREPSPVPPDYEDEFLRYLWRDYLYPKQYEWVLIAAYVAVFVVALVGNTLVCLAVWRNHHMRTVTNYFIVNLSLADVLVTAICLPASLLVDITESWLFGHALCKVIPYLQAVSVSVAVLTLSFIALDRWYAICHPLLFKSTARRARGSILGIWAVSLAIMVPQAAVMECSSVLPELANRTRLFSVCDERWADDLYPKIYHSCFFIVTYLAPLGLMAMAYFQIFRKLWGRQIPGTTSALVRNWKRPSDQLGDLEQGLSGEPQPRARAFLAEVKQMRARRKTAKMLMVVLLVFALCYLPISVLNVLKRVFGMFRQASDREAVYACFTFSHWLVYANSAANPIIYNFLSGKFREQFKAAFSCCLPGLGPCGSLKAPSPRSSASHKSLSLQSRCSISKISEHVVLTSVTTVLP

This assay addresses Orexin/Hypocretin receptor type 1 (Homo sapiens) (UniProt O43613). In words: blockers of orexin-A calcium signaling via HCRTR1 – fluorescence, CHO/OX1R cells, Fluo-8 calcium, primary screen (AID 434989).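 Also: 0% = orexin A challenge wells and 100% = SB-334867-A antagonist wells.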 As to conditions: Fluo-8 calcium fluorescence, at 5 µM, stronger effect = higher value.
A word on the inhibition: it is the change of the read-out against control, counted positive when it falls. As to `Cc1cc(-c2ccc(C)c(S(=O)(=O)Nc3ccc(S(N)(=O)=O)cc3)c2)on1`, the inhibition is 15.6% (inactive).

In the case of `COc1ccc(/C=N/NC(=O)c2ccc3c(c2)OCCO3)c(OC)c1`, the inhibition is -14.1% (inactive).

On to `CCCCNC(=O)C(C)N(CCN(C)C)C(=O)CCCN1C(=O)NC(c2ccc(Cl)cc2)C(C(=O)OCc2ccccc2)=C1C` (stereo not drawn), for which the inhibition was -28.8% (inactive).

For the compound `COC(=O)c1ccc(C)c(NC(=O)Cn2c(C)csc2=O)c1`, the inhibition was -20% (inactive).

With `O=C(COC(=O)Cc1ccc([N+](=O)[O-])cc1)NC1CCCCCC1`, the inhibition is -29.4% (inactive).

For `Cc1ccc(NC(=O)c2ccc(Cl)nc2)cc1S(=O)(=O)N1CCOCC1`, the inhibition was -13.6% (inactive).

As for `COc1cc(SC#N)ccc1N=Cc1c(C)[nH]n(-c2ccc(C)cc2)c1=O`, the inhibition was 67.5% (active).

For `C[C@H](CO)N1C[C@H](C)[C@H](CN(C)CC2CC2)Oc2ccc(NC(=O)CCN3CCOCC3)cc2C1=O`, the inhibition was 7.19% (inactive).

Regarding `CCOc1ccc(CCNC(=O)C(CC)n2nc(C)n3c(cc4sccc43)c2=O)cc1OCC` (stereo not drawn), the inhibition was 64.5% (active).

For `O=C(N/N=C/c1sc(N2CCCCC2)nc1-c1cccs1)c1cccnc1`, the inhibition was 44.9% (active).

Turning to `CCOC(=O)C1CCN(c2ncnc3c2oc2ccc(Br)cc23)CC1`, the inhibition is -11.1% (inactive).

As to `O=C(Nc1nccs1)C1CCCN1S(=O)(=O)c1cccc2cccnc12` (stereo not drawn), the inhibition is -11.2% (inactive).

Consider `O=C(Nc1cccc2cccnc12)c1cccc(N2C(=O)CCC2=O)c1`, for which the inhibition was 45.5% (active).

`O=C(Cc1ccc(Cl)cc1)NC(=S)Nc1ccccc1O`: the inhibition is 61.6% (active).

As to `O=C(Nc1cccc2cccnc12)c1cccc(Cl)c1`, the inhibition is -10.3% (inactive).

Regarding `Cn1c(N)c(C(=O)COC(=O)c2ccc3ccccc3c2)c(=O)n(C)c1=O`, the inhibition was 51.1% (active).

With `COc1cccc(OCc2cc(C(=O)N3CCN(C(=O)c4ccco4)CC3)no2)c1`, the inhibition was -6.35% (inactive).

As to `CCC(C(=O)Nc1ccc2c(c1)OCCO2)c1ccccc1` (stereo not drawn), the inhibition is 3.71% (inactive).

On to `CC(NC(=O)COC(=O)c1ccc2ccccc2n1)c1ccccc1` (stereo not drawn), for which the inhibition was -14.8% (inactive).

For the compound `CC(C)(C)OC(=O)C1=C(CO)CS[C@@H]2[C@H](NC(=O)Cc3ccccc3)C(=O)N12`, the inhibition is 1.11% (inactive).

For the compound `CC(=O)N1c2ccc(S(=O)(=O)N3CCCC(C(=O)Nc4cccc(Cl)c4)C3)cc2CC1C` (stereo not drawn), the inhibition was 0.09% (inactive).

On to `CC(=O)Nc1ccc(NC(=O)COC(=O)C2CCC(C(C)(C)C)CC2)cc1` (stereo not drawn), for which the inhibition was -1.79% (inactive).

Turning to `C[C@@H](CN1CCC[C@H]1CN1C(N)=NC[C@@H]1Cc1ccccc1)N1C[C@@H](Cc2ccccc2)N(CCCC2CCCC2)C1=N`, the inhibition was -9.98% (inactive).

As for `O=c1c2ccccc2nc2n1C(CSCc1cccc(C(F)(F)F)c1)CS2` (stereo not drawn), the inhibition was 45.5% (active).

Consider `COc1cccc(/C=N/Nc2cc(C)nc(-c3ccccc3O)n2)c1O`, for which the inhibition is 93.8% (active).

For `O=C(CN1C(=O)NC2(CCCCC2)C1=O)NCCc1c[nH]c2ccccc12`, the inhibition is -22.5% (inactive).

As to `Cc1ccccc1OCC(=O)Nc1ccc(N2CCN(C(=O)C(C)C)CC2)c(Cl)c1`, the inhibition is 47.2% (active).

Regarding `CCOC(=O)/C=c1\s/c(=C\c2ccc(C#N)cc2)c(=O)n1CC(=O)Nc1cccc(C)c1C`, the inhibition is 1.96% (inactive).

Regarding `CN(C)C(=O)CCc1ccc2c3c([nH]c2c1)[C@]1(CCc2ccccc2)[C@@H](C(=O)N2CCCCC2)C[C@H](CC(=O)NCCC2=CCCCC2)C(=O)N1CC3`, the inhibition is -7.84% (inactive).

Regarding `Cc1nn(C)cc1N1C(=O)c2cccc3c(N)ccc(c23)C1=O`, the inhibition was 38.4% (active).

Regarding `CC[C@]12c3[nH]c4ccc(OC)cc4c3CCN1C(=O)C(CC(=O)NCCN1CCOCC1)C[C@@H]2C(=O)N1CCN(C(=O)C2CC2)CC1` (stereo partly drawn), the inhibition was -6.98% (inactive).

Take `COc1ccc(CNC(=O)CNC(=O)c2sc3ccccc3c2Cl)cc1OC`: the inhibition was -23.5% (inactive).

Take `CNS(=O)(=O)c1ccc(N2CCCC2=O)c([N+](=O)[O-])c1`: the inhibition was -6.08% (inactive).

In the case of `CCN1/C(=C\c2ccc3ccccc3[n+]2CC)Sc2cc(C)ccc21`, the inhibition is 54.6% (active).

With `S=C(NCC1COc2ccccc2O1)Nc1ccc(Br)cc1` (stereo not drawn), the inhibition is 15.9% (inactive).

As for `COC(=O)[C@]1(Cc2ccccc2)N[C@H](CN(C)S(=O)(=O)c2ccc(OC(F)(F)F)cc2)[C@@H]2C(=O)N(C)C(=O)[C@@H]21`, the inhibition was -30.2% (inactive).

Regarding `Cc1ccc(S(=O)(=O)N2[C@@H](c3cccc4ccccc34)C(C(=O)O)=C[C@H]2C(C)(C)C)cc1`, the inhibition was -3.21% (inactive).

In the case of `Cc1cc(-c2ccc(C)c(S(=O)(=O)NCCCN(Cc3ccccc3)C(C)C)c2)on1`, the inhibition was -45.5% (inactive).

Consider `O=C1NC(Cc2ccc(O)cc2)c2nc3ccc(Cl)cc3c(=O)n2-c2ccccc21` (stereo not drawn), for which the inhibition was -10% (inactive).

`Cc1cccc(C(=O)N[C@H](C(=O)NCc2cccs2)C(C)C)c1`: the inhibition is -7.31% (inactive).

In the case of `O=C(N[C@H]1C/C=C\C(c2cccc(F)c2)N(Cc2ccccc2)C(=O)C1)OCC1c2ccccc2-c2ccccc21` (stereo partly drawn), the inhibition is 4.42% (inactive).

As for `Fc1ccccc1-c1cc2cc3c(cc2cn1)OCO3`, the inhibition was 38.1% (inactive).

Turning to `c1ccc(-c2cc(-c3ccccc3)[nH]n2)cc1`, the inhibition was -9.86% (inactive).

For the compound `CCc1ccccc1OCC(=O)Nc1ccc2c(c1)OCCO2`, the inhibition is 3.6% (inactive).

Regarding `Cc1ccc(S(=O)(=O)Nc2ccc3c(c2)C(=O)N([C@H](C)CO)C[C@@H](C)[C@@H](CN(C)C(=O)Nc2cccc4ccccc24)O3)cc1`, the inhibition is 1.83% (inactive).

With `Cc1cccc(NS(=O)(=O)c2ccc(C)c(C(=O)NCc3cccnc3)c2)c1`, the inhibition is -9.11% (inactive).

On to `O=C(CCCOc1ccccc1)NNC(=O)c1ccc(Cl)cc1`, for which the inhibition was -15.2% (inactive).

As to `CC(NC(=O)COC(=O)Cn1cc(C(F)(F)F)ccc1=O)c1ccccc1` (stereo not drawn), the inhibition was -5.69% (inactive).

As to `CN(C)C(=O)CCc1ccc2c3c([nH]c2c1)[C@]1(C)[C@@H](C(=O)N2CCCCC2)C[C@H](CC(=O)NCCC2=CCCCC2)C(=O)N1CC3`, the inhibition is -30.3% (inactive).

`COc1ccc(C(=O)C(C)OC(=O)c2cccc(S(=O)(=O)Nc3c(C)n(C)n(-c4ccccc4)c3=O)c2)cc1` (stereo not drawn): the inhibition is -5.98% (inactive).

On to `CCN(C[C@H]1N[C@@](CC)(C(=O)OC)[C@H]2C(=O)N(Cc3ccccc3)C(=O)[C@@H]12)S(=O)(=O)c1ccccc1`, for which the inhibition is -23.9% (inactive).

`CCN1C[C@@H]2[C@@H]3C(=O)N(Cc4ccccc4)C(=O)[C@@H]3[C@](Cc3ccccc3)(C(=O)OC)N2C1=NC1CCCCC1`: the inhibition was -11.5% (inactive).

As for `Cc1ccc(S(=O)(=O)N2C[C@@H]3CCCC[C@@H]3[C@@H](C)[C@H]2c2cn(Cc3ccccc3)c3ccc(F)cc23)cc1`, the inhibition was 6.16% (inactive).

Regarding `O=C(Nc1ccc(C2CC2(Cl)Cl)cc1)c1cccc([N+](=O)[O-])c1` (stereo not drawn), the inhibition is 45.8% (active).

`O=C1N[C@H](Cc2c[nH]c3ccccc23)COC(=O)[C@H](Cc2ccc(F)cc2)C/C=C\C[C@H]1CC(=O)N(CCO)Cc1ccccc1`: the inhibition was -2.05% (inactive).

For the compound `Cn1c(N)c(C(=O)COC(=O)c2cnc(Cl)c(Cl)c2)c(=O)n(C)c1=O`, the inhibition is -7.14% (inactive).

Take `O=C(N/N=C/c1c(Cl)[nH]c2ccccc12)c1sc2ccccc2c1Cl`: the inhibition was 92.7% (active).

`CCOC(=O)Cn1c(=O)oc2cc(S(=O)(=O)N(C)Cc3ccco3)ccc21`: the inhibition is -12% (inactive).

`CCOC(=O)Cn1c(-c2cccnc2Cl)nc2ccccc21`: the inhibition is -7.78% (inactive).

As to `O=[N+]([O-])/C=C/c1ccc2c(ccn2Cc2ccccc2)c1`, the inhibition was 53.8% (active).

As to `CN(c1ccccc1)S(=O)(=O)c1cccc(NC(=O)Cc2c(F)cccc2Cl)c1`, the inhibition is 11.3% (inactive).

Consider `C/C(N)=C(/C#N)C(=O)COC(=O)c1cc(-c2ccccc2)nc2ccc(Br)cc12`, for which the inhibition is 5.4% (inactive).

In the case of `Cn1c2ccccc2c(=O)c2c(=O)n(Cc3ccco3)c(COc3ccccc3)nc21`, the inhibition was -11.8% (inactive).

In the case of `O=C(CNC(=O)c1cccnc1)N/N=C/c1cccnc1`, the inhibition is 1.04% (inactive).

As to `Cc1ccc([C@@H]2CC=C(C(=O)O)[C@H](c3cccc(Cl)c3)N2S(=O)(=O)c2ccc(C)cc2)cc1`, the inhibition was 10.8% (inactive).

In the case of `C/C(N)=C(/C#N)C(=O)COC(=O)c1cc(-c2ccc(C)cc2)nc2ccccc12`, the inhibition was 47.2% (active).

In the case of `CC(C)CC1NC(=O)c2cc(Cl)ccc2-n2c1nc1ccccc1c2=O` (stereo not drawn), the inhibition is -24.4% (inactive).

For `O=C(Cc1ccc(Cl)c(Cl)c1)Nc1ccc(SC(F)F)cc1`, the inhibition was -12.3% (inactive).

Take `COc1cc(NS(=O)(=O)c2ccc(NC(C)=O)cc2)cc(OC)c1`: the inhibition was 9.3% (inactive).

With `CCCc1nc2c(c(=O)c3ccccc3n2C)c(=O)n1-c1cc(C)cc(C)c1`, the inhibition was -30.9% (inactive).

For the compound `COc1ccc(Nc2oc(-c3ccccc3Cl)nc2C#N)cc1`, the inhibition was -16.2% (inactive).

As to `Fc1ccc2[nH]c3c(N4CCSCC4)ncnc3c2c1`, the inhibition was 52.4% (active).

As to `Cn1c(/C(C#N)=C2/CCCCCN2)nc2ccccc21`, the inhibition is -27.9% (inactive).

As for `COc1ccc(/C=C/C(=O)OCC(=O)NC2CCCCCC2)cc1OC`, the inhibition is -27.2% (inactive).

`CCCSc1ccc([C@H]2N[C@@](Cc3ccccc3)(C(=O)OC)[C@H]3C(=O)N(C)C(=O)[C@@H]23)cc1`: the inhibition was -27.9% (inactive).

On to `CCCCNS(=O)(=O)CCNCc1ccccc1OC`, for which the inhibition was -14.5% (inactive).

Turning to `Cc1cccc(NC(=O)NC(=S)NC(=O)c2ccccc2)c1`, the inhibition was -26.4% (inactive).

For `C=CCOc1cccc(C2C(C(=O)c3ccc(C)o3)=C(O)C(=O)N2CCCn2ccnc2)c1` (stereo not drawn), the inhibition was -1.44% (inactive).

With `COc1cc(NC(=O)COC(=O)c2ccc([N+](=O)[O-])s2)cc(OC)c1OC`, the inhibition was -20.3% (inactive).

In the case of `COc1cccc(/C=N/NC(=O)c2[nH]nc3c2CCc2ccccc2-3)c1O`, the inhibition is 38.6% (active).

Regarding `COc1cc(/C=C/C(=O)Nc2ccc(OC)c(S(=O)(=O)N3CCOCC3)c2)ccc1OCC#N`, the inhibition is 9.74% (inactive).

As for `O=C(CCC(=O)OCc1ccc(Cl)cc1)Nc1ccccc1`, the inhibition was -9.06% (inactive).

Regarding `N#C/C(=C/c1ccc(N2CCCCC2)o1)C(=O)NCCc1c[nH]c2ccccc12`, the inhibition is 61.6% (active).
